An excerpt weighted towards active compounds, which were near 5.9% of everything screened.
HSF1 activator = increases HSF-1 driven luciferase reporter signal. NIH3T3-HGL HSF-1 luciferase reporter, MG132, 8 h; 100% = twice DMSO control signal. activation, % at 9 µM. 300,000 tested, 1.7% active. AID 504408;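 active = mean replicate activation of at least 50% with a set share of replicates each reaching 50%; inconclusive = only one of those two conditions met; inactive = mean below 50% and too few replicates reaching it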
GAA850 FXN act = activators of GAA850 frataxin (FXN) promoter. AID 540364. HEK293 lucGAA850 FXN promoter luciferase reporter, 24 h; percent of 10 µM SAHA response. activation, % at 6 µM. 360,000 tested, 0.56% active;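 active = activation above the average of all compounds screened plus 3 SD, cutoff fixed separately per campaign, cut at about 7.5% in these data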
AHR act = activates the human aryl hydrocarbon receptor. 320,000 tested, 2.5% active. AHR-responsive luciferase reporter cells, luminescence. activation, % at 5 µM. P35869; in the data active = activation above about 47%
Target sequence (P35869 whole entry, looked up): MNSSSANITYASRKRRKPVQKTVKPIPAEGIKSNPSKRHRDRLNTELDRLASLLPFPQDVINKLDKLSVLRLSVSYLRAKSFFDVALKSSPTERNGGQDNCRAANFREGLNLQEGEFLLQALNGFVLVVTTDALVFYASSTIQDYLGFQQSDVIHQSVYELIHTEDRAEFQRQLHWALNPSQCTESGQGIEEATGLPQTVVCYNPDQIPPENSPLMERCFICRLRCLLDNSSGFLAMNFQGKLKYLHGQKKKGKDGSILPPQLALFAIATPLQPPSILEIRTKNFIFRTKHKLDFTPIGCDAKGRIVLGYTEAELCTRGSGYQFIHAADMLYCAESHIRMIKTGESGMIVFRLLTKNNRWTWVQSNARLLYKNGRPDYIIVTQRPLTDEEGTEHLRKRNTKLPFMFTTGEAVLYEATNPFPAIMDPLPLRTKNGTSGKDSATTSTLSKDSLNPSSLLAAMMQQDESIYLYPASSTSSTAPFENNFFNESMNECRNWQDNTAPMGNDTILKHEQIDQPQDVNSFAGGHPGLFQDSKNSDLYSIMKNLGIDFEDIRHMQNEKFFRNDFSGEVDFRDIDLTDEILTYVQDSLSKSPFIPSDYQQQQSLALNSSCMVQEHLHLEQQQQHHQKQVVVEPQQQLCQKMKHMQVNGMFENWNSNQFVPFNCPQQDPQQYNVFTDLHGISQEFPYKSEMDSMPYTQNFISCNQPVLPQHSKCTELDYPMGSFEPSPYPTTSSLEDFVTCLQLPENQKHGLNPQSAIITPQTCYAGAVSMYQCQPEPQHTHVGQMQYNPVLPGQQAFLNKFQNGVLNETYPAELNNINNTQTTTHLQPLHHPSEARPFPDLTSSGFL
HSP90 refold inh = HSP90 refolding inhibition in rabbit reticulocyte lysate; luciferase refolding luminescence, 3 h; 290,000 tested, 0.91% active; inhibition, % at 5.6 µM;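 active = inhibition above the screen-wide mean plus 3 SD, computed separately per campaign, cut at about 16% in these data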;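 also: inhibitors lower the luminescence because luciferase stays unfolded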
HSF1 inh = HSF1 inhibition; NIH3T3-HGL HSE-luciferase, MG132-induced, luminescence 8 h; hits give low values; activity change, negative = inhibition, % at 7.5 µM (by protocol); 300,000 tested, 0.77% active; AID 2098;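 active = more than half of replicate wells show activity change below -50%, luminescence cut by over half; inconclusive = some wells, but at most half, below -50%; inactive = no replicate well below -50%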;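 also: luciferase reports HSF-1 transcriptional activity via heat shock element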
DAX1 inh = inhibits human nuclear receptor DAX1; HEK293 Gal4-DAX1 luciferase reporter, luminescence; P51843; AID 504766; 340,000 tested, 0.99% active; inhibition, % at 6.75 µM;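 active = inhibition above the mean over all tested compounds plus 3 SD, cut at about 4.2% in these data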;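 also: inhibition shows as a rise in luminescence from relieved DAX1 repression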
Hits are given with their value; i = inactive; ? = inconclusive; nt = no result given.

SMILES | HSF1 activator | GAA850 FXN act | AHR act | HSP90 refold inh | HSF1 inh | DAX1 inh
CC(C)Oc1cc(F)ccc1-c1cc(C(=O)NCc2cccs2)[nH]n1 | nt | i | nt | nt | nt | nt
COc1ccc(CC(=O)NCc2ccccc2F)cc1S(=O)(=O)N1CCOCC1 | nt | i | nt | nt | nt | i
Cc1ccc2c(c1)C(c1ccccc1)N(C(=O)c1ccc(Br)o1)CC(=O)N2 (stereo unspecified) | i | i | i | i | i | i
COC(=O)Nc1nc2c(s1)CCCC2 | i | i | i | i | i | i
Cc1cccc(N=c2c([N+](=O)[O-])nn(-c3ccc(Cl)cc3)n2O)c1 | i | i | 62 | i | i | i
Cc1nn(Cc2ccc(Cl)cc2)c(C)c1NC(=O)CCCn1nc(C)c([N+](=O)[O-])c1C | i | i | i | i | i | i
O=C(CCCNC(=O)/C(=C\c1ccccc1F)NC(=O)c1ccccc1)OCc1ccccc1 | i | i | i | i | -56 | i
O=C(N/N=C/c1ccc2c(c1)OCO2)C1CC1 | i | i | 67.2 | i | i | i
O=C(Nc1ccc(S(=O)(=O)Nc2ncccn2)cc1)C(F)(F)F | i | i | i | i | i | i
COC(=O)c1c(NC(=O)Nc2ccc(Cl)cc2)sc(C)c1C | nt | i | i | i | nt | i
O=c1c(-c2cnn(-c3ccccc3)c2)coc2cc(O)ccc12 | 94 | i | i | i | i | i
CCOc1ccc(CCNC(=O)CN(C)S(=O)(=O)c2ccc3c(c2)CCC(=O)N3)cc1OCC | i | i | i | i | -54 | i
CCOc1ccccc1C1NC(=O)c2ccccc2N1 (stereo unspecified) | nt | i | nt | nt | nt | i
Cc1ccc(CSc2nc3ccncc3n2CC(=O)Nc2cc(C)cc(C)c2)cc1 | i | i | i | i | i | i
CCn1c(-c2ccc(F)cc2)cnc1SCC(=O)N1CCCCC1C (stereo unspecified) | nt | nt | nt | i | nt | nt
COc1ccc(NC(=O)C2(C)CCN2Cc2ccccc2Cl)cc1OC (stereo unspecified) | nt | i | nt | nt | nt | nt
CCc1ccc(NC(=O)c2onc(C)c2Cl)cc1 | i | i | i | i | i | 4.5
Cc1ccc(C(C(=O)NC2CCCCC2)N(Cc2cccnc2)C(=O)c2csnn2)cc1 (stereo unspecified) | i | i | i | i | i | i
CCNC(=O)NC(=O)CSc1ccc(S(=O)(=O)N2CCCCC2)cn1 | nt | i | i | nt | nt | i
O=S(=O)(/C(=C/c1ccc(C(F)(F)F)cc1)c1nc2ccccc2[nH]1)c1ccccc1 | 180 | i | i | i | i | i
Cc1cc(C)cc(N=C2NC(=O)/C(=C/c3cccs3)S2)c1 | i | i | 55.6 | i | i | i
CCCCSc1nc(SCC(=O)NCc2ccco2)c2c3c(sc2n1)COC(C)(CC)C3 (stereo unspecified) | i | i | i | i | i | i
Cc1cc(Cl)c2oc(C(=O)N3CCN(C4CCS(=O)(=O)C4)CC3)c(C)c2c1 (stereo unspecified) | i | i | i | i | i | i
CCCCN(C)C(=O)c1cn(C)c2ccc(S(=O)(=O)N3CCC(C)CC3)cc2c1=O | i | i | i | i | i | i
Cn1c(=N)n(CC(=O)c2ccc(F)cc2)c2ccccc21 | i | i | 65 | i | i | i
SMILES | HSF1 activator | GAA850 FXN act | AHR act | HSP90 refold inh | HSF1 inh | DAX1 inh
Cc1cccc(NCc2nc3ccccc3n2C)c1 | i | i | 47 | i | i | i
CCOC(=O)/C(=C\c1cccnc1)C(=O)c1cc(C(C)=O)c(Nc2ccccc2)s1 | i | i | i | i | -93.2 | i
CCOC(=O)C(=O)c1cn(C2OCC(OC(C)=O)C(OC(C)=O)C2OC(C)=O)c2ccccc12 (stereo unspecified) | i | i | i | i | i | i
COc1cccc(C2=CC(c3ccccc3)n3ncnc3N2)c1 (stereo unspecified) | i | nt | i | i | i | nt
Cc1cc(N(C)C)nc(Nc2ccccc2)n1 | nt | i | i | nt | nt | i
Cc1snnc1C(=O)NC(=S)Nc1ccccc1 | i | i | i | i | i | i
CSc1nc2c(C)c(C)c(C)c(C)c2[nH]1 | i | i | 47 | i | i | 5.1
O=C(Nc1ccccc1)N1CCn2c1nc1ccccc12 | i | i | 51 | i | i | i
Cc1cc(-c2nnc(CCC(=O)NC(C)c3cccc4ccccc34)o2)no1 (stereo unspecified) | i | i | i | i | i | i
O=C(N1CCOCC1)N1CCN(c2nc(-c3ccccc3)cs2)CC1 | i | i | nt | i | i | i
O=C(NCCN1CCOCC1)c1cc2sccc2n1Cc1ccc(Cl)cc1 | i | i | i | i | i | i
COc1ccc([C@H]2CC(=O)C=C(c3ccc(Br)c4ccccc34)C2)cc1 | nt | i | i | nt | nt | i
CCCCCC(=O)Nc1nc(C)c(-c2csc(Nc3ccc(Cl)cc3)n2)s1 | i | i | 65.5 | i | i | i
CC(=O)Oc1c(C)cc(Cl)cc1C(=O)Nc1ccc([N+](=O)[O-])cc1Cl | 56 | i | i | i | i | i
COc1cc(C2CC(c3cccnc3)=NN2c2ccc(F)cc2)cc(OC)c1OC (stereo unspecified) | 64.8 | i | i | i | i | i
c1coc(-c2nnc(-c3ccc4c(c3)OCO4)o2)c1 | nt | nt | nt | i | nt | nt
Cc1c(C(=O)Nc2nc3ccccc3[nH]2)oc2ccccc12 | 68 | i | 68 | i | i | i
NC(=O)COc1ccccc1 | 78.8 | i | i | i | i | i
CCCn1c(N)c(C(=O)CSc2nnc(C3CC3)n2C2CC2)c(=O)[nH]c1=O | nt | i | i | nt | nt | i
Cc1cc(C)n2nc(C(=O)N/N=C/c3cccc(Cl)c3)nc2n1 | 55.7 | i | i | i | i | i
COCCNC(=O)C(=O)Nc1cc2c3c(c1)CCC(=O)N3CCC2 | i | i | i | i | i | i
CCSc1nsc(NC(=O)Nc2ccccc2F)n1 | i | i | 78 | i | i | i
O=C(c1ccco1)N1CCN(c2ccc(Cl)c(Cl)c2)CC1 | 99.0 | i | i | i | i | i
O=C(COc1ccccc1Cl)N1CCc2ccccc21 | 73.8 | i | nt | i | i | i
N#Cc1cccnc1Nc1ccc(Cl)cc1 | i | i | 55 | i | i | i
SMILES | HSF1 activator | GAA850 FXN act | AHR act | HSP90 refold inh | HSF1 inh | DAX1 inh
CCC1(c2ccc(Cl)cc2)NC(=S)N(c2ccc(C)c(C)c2)N1 (stereo unspecified) | i | i | i | i | i | i
CCCCn1c(N)c(N(CC(C)C)C(=O)c2cccc(S(=O)(=O)N3CCCCCC3)c2)c(=O)[nH]c1=O | i | i | i | i | i | i
CCc1nnc(NC(=O)c2ccc3c(=O)n4c(nc3c2)CCC4)s1 | nt | i | nt | nt | nt | 4.2
COC(=O)c1ccc(NC(=O)Nc2ccccc2F)cc1 | 70 | i | i | i | i | i
CCC(=O)NNC(=O)CSc1nnc(-c2ccccc2)c(-c2ccccc2)n1 | i | i | i | i | -73.9 | i
CC(C)(C)c1ccc(S(=O)(=O)NC(=O)C2(C)CCN2C(=O)Cc2cccs2)cc1 (stereo unspecified) | nt | i | nt | nt | nt | nt
COc1ccc(C(=O)C2CCCN(S(=O)(=O)C(C)C)C2)c(C)c1 (stereo unspecified) | 62.2 | i | i | i | i | i
COc1ccc(-c2cc3nc(C)cc(NCCO)n3n2)cc1 | i | i | i | i | i | i
